# Test results published in PubChem BioAssay (NCATS).
# Inconclusive results are not listed. Values without a mark were called inactive. Calls of active or inactive are those of the source. Calls follow the shape of the dose curve; as a rule, active = well fitted inhibition curve with a large enough effect; inconclusive = small, poorly fitted or top-dose-only effect; inactive = flat fitted curve, though single readings scatter.
# Molecular target: Luciferin 4-monooxygenase (Photinus pyralis) (UniProt P08659)
# Sequence (P08659 whole entry, looked up): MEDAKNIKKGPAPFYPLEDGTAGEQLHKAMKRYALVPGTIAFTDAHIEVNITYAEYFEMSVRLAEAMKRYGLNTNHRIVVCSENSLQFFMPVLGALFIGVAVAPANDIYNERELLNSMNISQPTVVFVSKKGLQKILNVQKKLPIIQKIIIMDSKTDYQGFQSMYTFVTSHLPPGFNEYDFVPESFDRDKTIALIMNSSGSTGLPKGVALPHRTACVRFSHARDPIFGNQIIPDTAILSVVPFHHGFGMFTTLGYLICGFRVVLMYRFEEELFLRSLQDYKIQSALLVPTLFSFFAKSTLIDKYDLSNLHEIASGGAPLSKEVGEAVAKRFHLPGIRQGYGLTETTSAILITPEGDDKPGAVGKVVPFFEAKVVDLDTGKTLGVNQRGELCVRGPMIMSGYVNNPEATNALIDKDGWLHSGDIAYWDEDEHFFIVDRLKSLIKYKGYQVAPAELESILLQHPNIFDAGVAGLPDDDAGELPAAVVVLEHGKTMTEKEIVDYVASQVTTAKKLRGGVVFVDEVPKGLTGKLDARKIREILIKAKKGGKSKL
# Experiment: Biochemical firefly luciferase enzyme assay for NPC (AID 624030); also: nearly all actives have a fitted effect of over 70% in size;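 as to activity change, negative = inhibition: 0% = DMSO and -100% = full luciferase inhibition by PTC124 control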
# Details: purified P. pyralis luciferase, luminescence, 5 min; series mostly up to 58.6 µM; activity change, negative = inhibition: at the top concentration
# Source text: Charcot-Marie-Tooth-Association [CMTA] National Center for Advancing Translational Sciences [NCATS] Charcot-Marie-Tooth (CMT) disease was first characterized by Jean-Martin Charcot and Pierre Marie in France and, independently, by Howard Henry Tooth in England in 1886. CMT is one of the most common inherited neurological diseases, affecting approximately 1 in 2,500 Americans. […] The most prevalent type of CMT is known as CMT1A and caused by a duplication of the PMP22 gene which leads to over-expression of this protein. PMP22 is a glycosylated intrinsic membrane protein accounting for 2-5% of the myelin protein content, and its over-expression results in demyelination and subsequently axonal loss. A pair of cellular transcription-based assays was developed in the S16 rat Schwann cell lines (Hai, M., et al., 2002) stably transfected with orthogonal reporters - firefly luciferase (Fluc) and beta-lactamase (beta-Lac) - whose expression is driven by an intronic regulatory element of the PMP22 gene (Jones, E.A., et al., 2011) to recapitulate endogenous expression of PMP22. A comprehensive library of approved drugs, the NCGC Pharmaceutical Collection (Huang, R., et al., 2011), was screened in the cross-validating platform of the orthogonal reporter assays to identify drug modulators inhibitory towards PMP22 expression. A set of counter-screens was devised to address non-specific activity of the library. An ATP-dependent CellTiter-Glo assay (developed by Promega Corp) was utilized to control cell viability. In addition, biochemical Fluc enzyme assay was performed to assess direct inhibition of the Fluc enzymatic activity. References Hai, M., Muja, N., DeVries, G.H., Quarles, R.H. and Patel, P.I. Comparative analysis of Schwann cell lines as model systems for myelin gene transcription studies. J Neurosci Res, 2002. 69(4): pp 497-508 Huang, R., Southall, N., Wang, Y., Yasgar A., Shinn P., Jadhav, A. , Nguyen, D.-T. and Austin, C.P., The NCGC pharmaceutical collection: a comprehensive resource of clinically approved drugs enabling repurposing and chemical genomics. Sci Transl Med, 2011. 3(80): p. 80ps16.
# Compounds were transferred to the plates in 23nl, and one microliter/well luciferase enzyme-buffer solution (10 nM P. pyralis luciferase and 50 mM Tris Acetate final concentrations) was dispensed yielding a final reaction volume of […]. Luciferase luminescence was measured by a ViewLux plate reader within 5 minutes of enzyme-buffer addition. The % activity was determined by normalizing to the average readings of PTC124 (a positive control) relative to DMSO (0% Activity). The concentration-effect curves were then classified based on curve quality (r2), response magnitude and degree of measured activity.
# Potency is read from the fitted curve at half-maximal effect.
SMILES,"activity change, negative = inhibition",Potency
CC1=C(C)C(=O)C(CCCCC#CCCCC#CCO)=C(C)C1=O,-15%,–
Cc1nnc(SCC2=C(C(=O)O)N3C(=O)[C@@H](NC(=O)Cn4cnnn4)[C@H]3SC2)s1,17.2%,–
CN(C)C/C=C(/c1ccc(Br)cc1)c1cccnc1,-3.24%,–
CCNC(=O)N1CCN(CCCC(c2ccc(F)cc2)c2ccc(F)cc2)CC1,-5.59%,–
CCOC(=O)C1=C(C)NC(C)=C(C(=O)OC)C1c1cccc([N+](=O)[O-])c1 (stereo not given),-11.9%,–
COC(=O)[C@H]1[C@H]2C[C@@H]3c4[nH]c5cc(OC)ccc5c4CCN3C[C@H]2C[C@@H](OC(=O)c2cc(OC)c(OC)c(OC)c2)[C@@H]1OC,1.01%,–
CCN(CC)CC(=O)Nc1c(C)cccc1C,1.86%,–
CNCCC(Oc1ccccc1OC)c1ccccc1 (stereo not given),2.31%,–
c1cc(CN2CCCCC2)cc(OCCCNc2nc3ccccc3s2)c1,-1.98%,–
C=CCc1ccccc1OCC(O)CNC(C)C (stereo not given),0.68%,–
NC/C=C/C(=O)O,0.682%,–
Cc1scc2c1N(C(=O)CN1CCN(C)CC1)c1ccccc1NC2=O,-0.204%,–
CC(C)(Oc1ccc(CCNC(=O)c2ccc(Cl)cc2)cc1)C(=O)O,-13.7% [at 24.9 µM],–
c1cnc(N2CCN(Cc3ccc4c(c3)OCO4)CC2)nc1,-5.22%,–
CCN(CC)CCNC(=O)c1ccc(NC(C)=O)cc1,1.4%,–
CC(=O)[C@]1(O)Cc2c(O)c3c(c(O)c2[C@@H](O[C@H]2C[C@H](N)[C@H](O)[C@H](C)O2)C1)C(=O)c1ccccc1C3=O,-4.31%,–
CCCCCCCC/C=C\CCCCCCCC(=O)NCc1ccc(O)c(OC)c1,-5.67%,–
OC(CCN1CCCCC1)(c1ccccc1)C1CCCCC1 (stereo not given),7.42%,–
COc1ccc(CCN(C)CCCC(C#N)(c2cc(OC)c(OC)c(OC)c2)C(C)C)cc1OC (stereo not given),3.57%,–
CCCN1C[C@H](CSC)C[C@@H]2c3cccc4[nH]cc(c34)C[C@H]21,5.9%,–

SMILES,"activity change, negative = inhibition",Potency
NC(=O)N1c2ccccc2C=Cc2ccccc21,2.86%,–
CN(C(=O)CCCOc1ccc2[nH]c(=O)ccc2c1)C1CCCCC1,-4.88%,–
CCN(CC)CCCN(c1ccccc1)C1Cc2ccccc2C1,13.6%,–
C[N+](C)(C)CCOC(N)=O,3.02%,–
COCC(=O)O[C@]1(CCN(C)CCCc2nc3ccccc3[nH]2)CCc2cc(F)ccc2[C@@H]1C(C)C,8.04%,–
Cc1nc2c([nH]1)c(=O)n(C)c(=O)n2Cc1ccco1,-3.77%,–
C[n+]1cc2c3c(ccc2c2ccc4cc5c(cc4c21)OCO5)OCO3,–,7.21 µM (active)
CC(=O)[C@@]1(O)CC[C@H]2[C@@H]3CCC4=CC(=O)CC[C@]4(C)[C@H]3CC[C@@]21C,0.665%,–
CCn1nc(C(=O)O)c(=O)c2cc3c(cc21)OCO3,0.859% [at 24.9 µM],–
CCn1ccnc1CC1COc2ccccc2O1 (stereo not given),1.84%,–
CN(C)C(=O)Oc1ccc[n+](C)c1,-2.09%,–
NC(=O)c1cn(Cc2c(F)cccc2F)nn1,0.547%,–
O=C1CC2(CCCC2)CC(=O)N1CCCCN1CCN(c2ncccn2)CC1,3.31%,–
CC(=O)OCC1=C(C(=O)O)N2C(=O)[C@@H](NC(=O)Cc3cccs3)[C@H]2SC1,-1.75%,–
Cc1nc2sccn2c(=O)c1CCN1CCC(=C(c2ccc(F)cc2)c2ccc(F)cc2)CC1,12.5%,–
Nc1nc(N)c2nc(-c3ccccc3)c(N)nc2n1,-6.52%,–
O=c1[nH]c(=O)n([C@H]2C[C@H](O)[C@@H](CO)O2)cc1Br,2.34%,–
O=C(O)CP(=O)(O)O,-0.221%,–
CCC(=O)c1ccc2c(c1)N(CCCN(C)C)c1ccccc1S2,9.88%,–
Cc1cc(C)c(/C=C2\C(=O)Nc3ccccc32)[nH]1,-12.6%,–
